Reference: PubChem BioAssay (NCATS)
Results filed as inconclusive are left out. Values without a mark were called inactive. Active and inactive are the calls of the source. The call rests on the fitted dose curve; in most records, active means well fitted curve in the direction sought with a large enough effect in the repeat runs; inconclusive means weak or mixed curves; inactive means no such curve, though single readings can be large; an effect the other way counts as inactive or inconclusive.

Biological target: Cytochrome P450 2D6 (Homo sapiens) (UniProt P10635)
Assay: Cytochrome P450 family 2 subfamily D member 6 (CYP2D6) small molecule antagonists: luciferase biochemical (cell-free) qHTS assay (AID 1645840); further: nearly all actives have a fitted effect of over 55% in size; further: potency means the concentration at half of the fitted maximal effect; on activity change, negative = inhibition: on the % scale 0 is the no-effect control and ±100 the full control effect
Details: P450-Glo CYP2D6 enzyme, luciferin luminescence, 1 h; series mostly up to 57.4 µM; activity change, negative = inhibition: at the top concentration
How it was run: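 P450-Glo CYP2D6 system: proluciferin substrate converted by enzyme to luciferin, read by luminescence proportional to activity. Enzyme-substrate mix with compound 10 min at room temperature, then NADPH regeneration 1 h before detection reagent.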

Sequence of Cytochrome P450 2D6 (Homo sapiens) (P10635 whole entry, looked up): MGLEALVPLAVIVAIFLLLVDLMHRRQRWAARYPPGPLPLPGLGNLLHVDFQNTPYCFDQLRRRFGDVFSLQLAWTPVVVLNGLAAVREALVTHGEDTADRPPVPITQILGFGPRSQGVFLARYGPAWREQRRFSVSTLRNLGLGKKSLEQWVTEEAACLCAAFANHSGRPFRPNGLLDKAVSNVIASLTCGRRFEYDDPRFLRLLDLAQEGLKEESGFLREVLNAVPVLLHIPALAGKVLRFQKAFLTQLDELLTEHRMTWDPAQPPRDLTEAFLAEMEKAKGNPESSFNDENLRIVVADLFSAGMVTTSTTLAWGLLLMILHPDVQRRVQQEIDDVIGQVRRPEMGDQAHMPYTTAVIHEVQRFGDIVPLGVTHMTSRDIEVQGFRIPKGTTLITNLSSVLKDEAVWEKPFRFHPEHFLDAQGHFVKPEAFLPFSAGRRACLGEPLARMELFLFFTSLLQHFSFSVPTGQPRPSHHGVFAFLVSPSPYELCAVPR

SMILES | Potency | activity change, negative = inhibition
CCCCCCCCCCCCCCCCCC[N+](C)(C)CCC[Si](OC)(OC)OC | 15.1 µM (active) | 
Cc1cccc(C)c1NC(=O)C1CCCCN1C (centres undefined) | 9.52 µM (active) | 
CC(C)[C@@H]1CC[C@@H](C)C[C@H]1OC(=O)c1ccccc1O |  | 5.58%
CCC(Cc1c(I)cc(I)c(O)c1I)C(=O)O (centres undefined) |  | 7.23%
FCOC(C(F)(F)F)C(F)(F)F |  | -15.4%
S=C=Nc1ccc(N=C=S)cc1 |  | 3.47%
FC(F)OC(Cl)C(F)(F)F (centres undefined) |  | 17.8%
c1ccc(-n2cnnn2)cc1 |  | -1.18%
CO[C@H]1O[C@@H]2O[C@@]3(C)CC[C@H]4[C@H](C)CC[C@@H]([C@H]1C)[C@@]24OO3 |  | -1.07% [at 115 µM]
CCCc1ccc(C(=O)O)cc1 |  | 5.34%
C[C@H](CCCC(C)(C)O)[C@H]1CC[C@H]2[C@@H]3CC=C4C[C@@H](O)CC[C@]4(C)[C@H]3CC[C@]12C |  | 7.7%
NC(=S)N=Nc1ccc(NN=C(N)N)cc1 | 10.7 µM (active) | 
Cc1ncc(C[n+]2csc(CCO)c2C)c(N)n1 |  | 6.84%

Biological target: Cytochrome P450 3A4 (Homo sapiens) (UniProt P08684)
Assay: Cytochrome P450 family 3 subfamily A member 4 (CYP3A4) small molecule antagonists: luciferase qHTS assay (AID 1645841); further: nearly all actives have a fitted effect of over 45% in size
Details: P450-Glo CYP3A4 enzyme assay, luciferin luminescence; series mostly up to 57.4 µM; activity change, negative = inhibition: at the top concentration
How it was run: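 P450-Glo CYP3A4 enzyme with proluciferin substrate preincubated 10 min with compound at room temperature, then NADPH regeneration 1 h. Luciferin detection reagent added for 20 min; luminescence recorded. Ketoconazole positive control.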

Sequence of Cytochrome P450 3A4 (Homo sapiens) (P08684 whole entry, looked up): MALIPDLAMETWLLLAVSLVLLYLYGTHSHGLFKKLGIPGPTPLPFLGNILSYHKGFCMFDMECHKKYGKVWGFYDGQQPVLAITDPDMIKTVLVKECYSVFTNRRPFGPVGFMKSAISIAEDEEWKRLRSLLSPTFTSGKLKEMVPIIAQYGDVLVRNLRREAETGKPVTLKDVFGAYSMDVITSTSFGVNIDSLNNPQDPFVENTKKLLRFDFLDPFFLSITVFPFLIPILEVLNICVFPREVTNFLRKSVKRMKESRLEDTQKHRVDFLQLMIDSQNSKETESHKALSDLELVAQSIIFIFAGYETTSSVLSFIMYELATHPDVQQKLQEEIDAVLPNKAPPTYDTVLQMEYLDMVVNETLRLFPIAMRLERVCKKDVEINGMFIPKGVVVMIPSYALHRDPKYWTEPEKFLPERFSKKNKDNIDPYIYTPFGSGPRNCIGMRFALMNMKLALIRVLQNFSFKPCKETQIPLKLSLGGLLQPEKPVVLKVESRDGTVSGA

SMILES | activity change, negative = inhibition
CC(=O)Oc1cc(C(F)(F)F)ccc1C(=O)O | 36.7%
N=C(N)n1cccn1 | 26.4%
C=CC1=C(C(=O)O)N2C(=O)[C@@H](NC(=O)/C(=N\O)c3csc(N)n3)[C@H]2SC1 (stereo in doubt) | 30.6%
NC(=S)N=Nc1ccc(NN=C(N)N)cc1 | 7.18%
Cc1ncc(C[n+]2csc(CCO)c2C)c(N)n1 | 42.4%

Biological target: Cytochrome P450 2C9 (Homo sapiens) (UniProt P11712)
Assay: Cytochrome P450 family 2 subfamily C member 9 (CYP2C9) small molecule antagonists: luciferase biochemical (cell-free) qHTS assay (AID 1645842); further: nearly all actives have a fitted effect of over 55% in size; further: potency means the concentration at half of the fitted maximal effect; on activity change, negative = inhibition: on the % scale 0 is the no-effect control and ±100 the full control effect
Details: P450-Glo CYP2C9 enzyme assay, luciferin luminescence; series mostly up to 57.4 µM; activity change, negative = inhibition: at the top concentration
How it was run: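 P450-Glo CYP2C9 system: proluciferin substrate with enzyme in mix containing 0.4% BSA, 10 min at room temperature, then NADPH regeneration solution added and incubated 1 h at 37C. Detection reagent stopped reaction; luminescence read after 20 min as RLU.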

Sequence of Cytochrome P450 2C9 (Homo sapiens) (P11712 whole entry, looked up): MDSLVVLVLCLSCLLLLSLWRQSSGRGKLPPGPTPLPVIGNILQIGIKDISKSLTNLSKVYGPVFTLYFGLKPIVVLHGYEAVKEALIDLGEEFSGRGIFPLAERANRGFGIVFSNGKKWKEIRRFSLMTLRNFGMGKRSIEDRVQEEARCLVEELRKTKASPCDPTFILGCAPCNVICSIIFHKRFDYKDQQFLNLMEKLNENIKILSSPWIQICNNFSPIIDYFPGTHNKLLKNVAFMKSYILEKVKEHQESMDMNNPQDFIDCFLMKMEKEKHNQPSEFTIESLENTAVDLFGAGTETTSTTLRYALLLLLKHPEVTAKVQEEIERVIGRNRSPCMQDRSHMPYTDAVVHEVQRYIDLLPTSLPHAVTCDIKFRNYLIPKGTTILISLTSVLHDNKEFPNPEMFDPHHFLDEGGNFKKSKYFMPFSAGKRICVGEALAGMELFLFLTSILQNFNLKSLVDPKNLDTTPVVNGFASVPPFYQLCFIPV

SMILES | activity change, negative = inhibition | Potency
CC(CCc1ccc(O)cc1)NCC(O)c1ccc(O)cc1 (centres undefined) | -16.3% | 
CCC(O)c1ccccc1 (centres undefined) | -0.0927% | 
CCCC(=O)O | 0.814% | 
O=C(CO)[C@@H](O)[C@H](O)[C@@H](O)C(=O)O | -2.67% | 
COC(=O)CCC[N+](C)(C)C | -20.8% | 
CN1c2c(nc(N)[nH]c2=O)NCC1CNc1ccc(C(=O)NC(CCC(=O)O)C(=O)O)cc1 (centres undefined) | -15.7% | 
COC(=O)[C@@H](N)CS |  | 9.52 µM (active)
CCOC(C)OCC | -4.03% | 
C=CCCCCCCCCC(=O)OC | 0.756% | 
C[C@H](O)CN(C)C | 0.96% | 
CC12CCC(C[N+](C)(CCC[N+](C)(C)C)C1)C2(C)C (centres undefined) | 1.21% | 
N=C(N)n1cccn1 | 2.43% | 
COC(=O)c1ccccc1O | 4.38% | 
CO/N=C(\C(=O)N[C@@H]1C(=O)N2C(C(=O)O)=C(C[N+]3(C)CCCC3)CS[C@H]12)c1csc(N)n1 | -5.47% | 
CC[C@H]1OC(=O)C[C@@H](O)[C@H](C)[C@@H](O[C@@H]2O[C@H](C)[C@@H](O[C@H]3C[C@@](C)(O)[C@@H](O)[C@H](C)O3)[C@H](N(C)C)[C@H]2O)[C@@H](CC=O)C[C@@H](C)C(=O)/C=C/C(C)=C/[C@@H]1CO[C@@H]1O[C@H](C)[C@@H](O)[C@@H](OC)[C@H]1OC | 0.289% | 
c1ccc2ccccc2c1 | 5.88% | 

SMILES | activity change, negative = inhibition | Potency
Oc1cc(O)cc(O)c1 | -8.98% | 
C=CC1=C(C(=O)O)N2C(=O)[C@@H](NC(=O)/C(=N\O)c3csc(N)n3)[C@H]2SC1 (stereo in doubt) | -17.9% | 
CCCCCCCCCCCCCCCCCC[N+](C)(C)CCC[Si](OC)(OC)OC | 6.64% | 
Cc1cccc(C)c1NC(=O)C1CCCCN1C (centres undefined) | -14.6% | 
CC(C)[C@@H]1CC[C@@H](C)C[C@H]1OC(=O)c1ccccc1O | 5.13% | 
CCC(Cc1c(I)cc(I)c(O)c1I)C(=O)O (centres undefined) |  | 10.7 µM (active)
FCOC(C(F)(F)F)C(F)(F)F | -37.7% | 
S=C=Nc1ccc(N=C=S)cc1 | 4.66% | 
FC(F)OC(Cl)C(F)(F)F (centres undefined) | 0.108% | 
c1ccc(-n2cnnn2)cc1 | -1.26% | 
CO[C@H]1O[C@@H]2O[C@@]3(C)CC[C@H]4[C@H](C)CC[C@@H]([C@H]1C)[C@@]24OO3 |  | 39.8 µM (active)
CCCc1ccc(C(=O)O)cc1 | 6.96% | 
C[C@H](CCCC(C)(C)O)[C@H]1CC[C@H]2[C@@H]3CC=C4C[C@@H](O)CC[C@]4(C)[C@H]3CC[C@]12C | 5.78% | 
NC(=S)N=Nc1ccc(NN=C(N)N)cc1 |  | 15.1 µM (active)
Cc1ncc(C[n+]2csc(CCO)c2C)c(N)n1 | -1.38% | 
